CSC inhib: cancer stem cell viability inhibitors, primary screen, luminescence | cancer stem cell-like cells viability | inhibition, % at 7.5 µM | hit rate 1.1% among 300,000 | AID 2717, 2010; in the data active = inhibition above about 75%; inconclusive = no clear call, values can overlap the other calls; tested in HMLE shEcad cells
Gli-Sufu antag: Gli-Sufu pathway antagonists, primary screen, luciferase luminescence, Sufu-KO-LIGHT cells, uHTS; Sufu-KO-LIGHT fibroblasts, Gli luciferase reporter luminescence; inhibition, % at 5 µM; hit rate 0.74% among 340,000;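 active = inhibition above about 55%, limit read from the data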
Jurkat NFkB inh: inhibitors of induced NF-kB luciferase reporter, primary screen, TCR NF-kB activation inhibitor project, cell-based, luminescence, uHTS. Jurkat, PMA/ionomycin-induced NF-kB luciferase reporter. inhibition, % at 4 µM. hit rate 0.53% among 330,000. AID 435003, 2010; in the data active = inhibition above about 50%
Mdm2-MdmX inh: inhibitors of human Mdm2-MdmX association, primary screen, cell-based, luminescence, split luciferase, SaOS-2, uHTS | Protein Mdm4 (Homo sapiens) + E3 ubiquitin-protein ligase Mdm2 (Homo sapiens), … | SaOS-2 split-luciferase Mdm2/MdmX complementation | inhibition, % at 8 µM | hit rate 3% among 330,000;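 active = inhibition of at least 50% at 8 µM in the primary screen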
Target sequence (O15151 whole entry, looked up): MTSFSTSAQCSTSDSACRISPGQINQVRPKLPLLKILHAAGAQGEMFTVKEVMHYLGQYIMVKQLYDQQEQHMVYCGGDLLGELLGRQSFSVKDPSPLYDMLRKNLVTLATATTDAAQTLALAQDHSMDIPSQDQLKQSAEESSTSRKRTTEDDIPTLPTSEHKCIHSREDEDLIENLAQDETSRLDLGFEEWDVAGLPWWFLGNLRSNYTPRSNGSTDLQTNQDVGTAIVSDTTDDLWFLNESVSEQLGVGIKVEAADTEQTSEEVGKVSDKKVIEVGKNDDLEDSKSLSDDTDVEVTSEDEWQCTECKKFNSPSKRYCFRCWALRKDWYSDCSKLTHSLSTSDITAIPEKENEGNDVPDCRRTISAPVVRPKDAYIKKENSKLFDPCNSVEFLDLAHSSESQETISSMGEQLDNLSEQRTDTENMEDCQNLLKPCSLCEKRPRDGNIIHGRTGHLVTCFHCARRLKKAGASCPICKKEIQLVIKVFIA
Target sequence (Q00987 whole entry, looked up): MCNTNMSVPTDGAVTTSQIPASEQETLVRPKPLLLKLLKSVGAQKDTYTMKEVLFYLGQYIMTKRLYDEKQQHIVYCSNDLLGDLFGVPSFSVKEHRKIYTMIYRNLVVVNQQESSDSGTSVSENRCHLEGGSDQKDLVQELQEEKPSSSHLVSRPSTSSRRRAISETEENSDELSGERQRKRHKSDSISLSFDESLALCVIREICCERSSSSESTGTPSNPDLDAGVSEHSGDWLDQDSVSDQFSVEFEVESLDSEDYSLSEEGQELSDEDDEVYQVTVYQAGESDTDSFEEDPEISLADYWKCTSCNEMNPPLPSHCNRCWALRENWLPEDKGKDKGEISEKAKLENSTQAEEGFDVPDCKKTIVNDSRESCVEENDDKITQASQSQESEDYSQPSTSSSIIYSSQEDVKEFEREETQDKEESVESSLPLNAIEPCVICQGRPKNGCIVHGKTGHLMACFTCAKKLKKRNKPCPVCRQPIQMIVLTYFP
Beta apoptosis: inhibitors of cytokine-induced beta cell apoptosis, primary screen, luminescence. AID 435005, 2010. hit rate 0.8% among 300,000. protection from apoptosis, % (concentration not given with the values). INS-1E cytokine-induced death, ATP luminescence, 48 h; percent of positive-control rescue, neutral wells zero;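 active = Every replicate reaches about 75%, or at least half do and their mean reaches it too, limit read from the data; inconclusive = At least half of replicates reach the limit but their mean does not; inactive = Under half of replicates reach the limit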;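 also: higher means more ATP so stronger rescue from cytokine killing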
697 NFkB inh: inhibitors of PMA/ionomycin-induced NF-kB reporter, 697 cells, primary screen, B-cell NF-kB inhibitor project, cell-based, luminescence, uHTS | inhibition, % at 4 µM | AID 435022, 2010 | hit rate 0.33% among 330,000 | 697 B-cell NF-kB luciferase reporter, 16 h; in the data active = inhibition above about 35%
Mdm2-MdmX conf: Mdm2-MdmX complex disruptors, retested hits, confirmation, luminescence, single concentration. shares compounds with Mdm2-MdmX inh. Mdm2-MdmX binding, luminescent assay. inhibition, % at 8 µM. hit rate 55% among 10,000. AID 489028, 2010; in the data active = inhibition above about 40%
FLuc counter: full-length luciferase signal inhibition, confirmation, counter-screen for Mdm2/MdmX interaction inhibitor project, cell-based, single concentration, SaOS-2. shares compounds with Mdm2-MdmX inh. hit rate 77% among 6,200. SaOS-2 full-length luciferase counterscreen, luminescence. inhibition, % at 8 µM;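 active = mean inhibition at 8 µM reaching about 37%, which flags the compound as non-specific, limit read from the data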;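 also: p53-null SaOS-2 cells with luciferase driven by a doxycycline-inducible promoter; compound on cells about two nights before reading with doxycycline added after day one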
Large screens that a line does not name were inactive (follow-up assays come after a bar, where shown). Hits are enriched below; roughly 4.5% of the tested compounds scored in any of these assays.

CC(C)NC(=O)c1c(O)c2ccccc2[nH]c1=O	Mdm2-MdmX inh 84 | Mdm2-MdmX conf 83 | FLuc counter 46
O=C(N/N=C/c1ccncc1)c1sc2ccccc2c1Cl	none
COc1cc(SC)ccc1C(=O)N1CCN(S(=O)(=O)/C=C/c2ccccc2)CC1	none (no result: CSC inhib, Beta apoptosis)
O=C(Nc1ccon1)Nc1cccc(Cl)c1Cl	none
CNC(=S)N/N=C1\C(=O)c2cccc3cccc1c23	Mdm2-MdmX inh 87 | Mdm2-MdmX conf inactive
CC(=O)c1ccc(Oc2ncnc(N)c2[N+](=O)[O-])cc1	Mdm2-MdmX inh 60.2 | Mdm2-MdmX conf 60.3 | FLuc counter 45.0
Cc1nn(-c2ccccc2)c(C)c1/C=N/NC(=O)CSc1nc2ccccc2c(=O)n1-c1ccc(Br)cc1	Mdm2-MdmX inh 74 | Mdm2-MdmX conf 65 | FLuc counter 74
CN1CCN(CCCNC(=O)c2cc3c(-c4ccc(Cl)cc4)nn(C)c3s2)CC1	Mdm2-MdmX inh 68 (no result: CSC inhib, Beta apoptosis) | Mdm2-MdmX conf inactive
Fc1ccc(-c2nn(-c3ccccc3)cc2CNCc2ccccc2)cc1	none
O=C(NOC(=O)c1c(F)cccc1Cl)c1ccc(Cl)c(Cl)c1	none
O=C(Nc1nc2ccccc2s1)c1cc(-c2ccco2)nc2ccccc12	Mdm2-MdmX inh 66 (no result: CSC inhib) | Mdm2-MdmX conf 45 | FLuc counter 55
Cc1cccc(CN2C(=O)/C(=C\c3ccc(C(=O)NCCN4CCOCC4)cc3)Sc3ccccc32)c1	Mdm2-MdmX inh 80 | Mdm2-MdmX conf 61 | FLuc counter 76
CCN(CC)C(=O)N1CCN(c2c([N+](=O)[O-])c(=O)oc3ccccc23)CC1	none
Cc1cccc(OCc2n(CC(=O)OC3CC(C)CCC3C(C)C)c3ccccc3[n+]2C)c1 (stereo not given)	CSC inhib 103.4, Mdm2-MdmX inh 94.5, Beta apoptosis 106.3 | Mdm2-MdmX conf 96.3 | FLuc counter 55.8
CN1CCN(c2ccc(S(=O)(=O)N3CCCCC3)cc2NC(=O)/C=C/c2ccc(OC(F)F)cc2)CC1	none
c1cc2c3c(cccc3c1)NC1(CCC3(CC1)Nc1cccc4cccc(c14)N3)N2	Mdm2-MdmX inh 72 | Mdm2-MdmX conf inactive
COc1ccccc1CNCC(O)(c1ccc(Cl)cc1)c1ccc(Cl)cc1	Mdm2-MdmX inh 54 | Mdm2-MdmX conf inactive
COc1cc(OC)c2c(-c3ccccc3)cc(=O)oc2c1C(CCN1CCCC(C)C1)c1ccc2c(c1)OCO2 (stereo not given)	Mdm2-MdmX inh 74 | Mdm2-MdmX conf inactive | FLuc counter 77
O=C(NCCCN1CCCCCC1)c1ccc2c(Cl)c3c(nc2c1)CCCC3	Mdm2-MdmX inh 59 | Mdm2-MdmX conf inactive
COc1ccccc1OCC(=O)NNc1c2ccccc2nc2ccccc12	none
CCn1cc([N+](=O)[O-])c(C(=O)Nc2ccn(Cc3ccccc3)n2)n1	none
Cc1ccccc1CN1C(=O)/C(=C\c2ccc(C(=O)NCCN3CCOCC3)cc2)Sc2ccccc21	none
Cc1ccc(-c2nc(C3CCN(S(=O)(=O)c4ccc(C(F)(F)F)cc4)CC3)no2)cc1	Mdm2-MdmX inh 56 | Mdm2-MdmX conf inactive
Cc1ccc(OCCCC(=O)Nc2nc3ccccc3[nH]2)cc1	none (no result: CSC inhib)
CCN1CCN(CCNC(=O)c2ccc3c(c2)N(Cc2ccc(F)cc2)C(=O)/C(=C/c2ccccc2)S3)CC1	CSC inhib 103, Mdm2-MdmX inh 96 | Mdm2-MdmX conf 74 | FLuc counter inactive
